Values joined by “and” are separate entries in the source; they are usually repeats but may differ in a detail not shown here. Equal values may be shown once. Records with an inconclusive call do not appear. Where a call stands in place of a potency, no number is given. A number with no mark means an inactive call. Active and inactive are the calls of the source. Unless noted, the call rests on the fitted dose curve; in most records, active means well fitted cell-killing curve with a large enough effect in the repeat runs; inconclusive means weak or mixed curves, or effect the other way; inactive means flat fitted curve, though single readings scatter.
target: Estrogen receptor beta (Homo sapiens) (UniProt Q92731); experiment: qHTS assay to identify small molecule agonists of the estrogen receptor beta (ER-beta) signaling pathway (AID 1259377; active means well fitted activation curve with a large enough effect in the signal ratio in the repeat runs, not every such curve was filed as active; the % refers to the signal ratio; further: potency means the concentration at half of the fitted maximal effect); details: ER-beta-UAS-bla HEK293T, beta-lactamase FRET ratio, 16 h; series mostly up to 92.4 µM; activation: at the top concentration
Procedure, shortened: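 qHTS in ER-beta-UAS-bla HEK293T cells: 6 hr settling, then 16 hr compound at 37C, then LiveBLAzer substrate 2 h at RT before fluorescence reading.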

Estrogen receptor beta (Homo sapiens), sequence (Q92731 whole entry, looked up): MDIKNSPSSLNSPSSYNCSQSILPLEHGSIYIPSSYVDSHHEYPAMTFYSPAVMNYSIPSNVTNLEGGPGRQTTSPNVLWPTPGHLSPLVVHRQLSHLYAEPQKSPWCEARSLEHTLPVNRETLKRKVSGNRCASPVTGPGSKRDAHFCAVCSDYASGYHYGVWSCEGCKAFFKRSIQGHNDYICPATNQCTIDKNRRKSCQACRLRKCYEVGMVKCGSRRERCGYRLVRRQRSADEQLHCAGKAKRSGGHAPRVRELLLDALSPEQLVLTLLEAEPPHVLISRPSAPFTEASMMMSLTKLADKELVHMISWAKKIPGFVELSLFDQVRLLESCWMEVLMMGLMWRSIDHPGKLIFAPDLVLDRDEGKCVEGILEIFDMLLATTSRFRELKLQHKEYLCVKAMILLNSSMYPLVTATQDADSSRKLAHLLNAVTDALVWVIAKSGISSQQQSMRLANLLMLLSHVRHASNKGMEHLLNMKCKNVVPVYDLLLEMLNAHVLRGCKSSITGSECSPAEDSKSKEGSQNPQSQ

Row | Compound | Potency | activation
1 | CNC(=S)N(C)C | inactive | –
2 | CCCCCCCCCCCCCCCC(=O)OC(C)C | inactive | –
3 | CCc1ccccc1CC | – | 8.57%
4 | C=C(C)[C@H]1CC=C(C)C(=O)C1 | inactive | –
5 | C[C@]12CC[C@@H]3c4ccc(O)cc4CC[C@H]3[C@@H]1C[C@@H](O)[C@@H]2O | 4.3 nM (active) and 3 nM (active) | –
6 | c1ccc(Oc2ccccc2)cc1 | inactive | –
7 | Cc1ccc(S(=O)(=O)N=C=O)cc1 | inactive | –
8 | c1ccc2c(c1)Cc1ccccc1-2 | inactive | –
9 | Clc1ccccn1 | inactive | –
10 | CC(=O)OCc1ccco1 | inactive | –
11 | CCO[Si](CCC#N)(OCC)OCC | inactive | –
12 | COCCOC(=O)c1ccccc1C(=O)OCCOC | inactive | –
13 | CN(C)c1ccc(Cc2ccc(N(C)C)cc2)cc1 | inactive | –
14 | N[C@H](Cc1c[nH]c2ccccc12)C(=O)O | – | -0.553%
15 | CCCCCCCCCCCC(=O)OC | – | 1.76%
16 | C=Cc1ccc(C)cc1 | – | 1.51%
17 | CC(=O)OC1CC(C)OC(C)O1 (configuration not stated) | – | 0.747%
18 | CCCCCCCO | inactive | –

Row | Compound | Potency | activation
19 | CCCCC(C=O)CC (configuration not stated) | – | -0.342%
20 | C=CCCCCCCCCC(=O)O | inactive | –
21 | CN(C)c1ccc(O)c2c1C[C@H]1C[C@H]3[C@H](N(C)C)C(=O)C(C(N)=O)=C(O)[C@@]3(O)C(=O)C1=C2O | – | -3.08%
22 | CC(C)(C#N)c1cc(Cn2cncn2)cc(C(C)(C)C#N)c1 | – | -1.64% [at 42.5 µM]
23 | CN1C(=O)CC[C@H]1c1cccnc1 | inactive | –
24 | CC1(C)OC[C@@H]2O[C@@]3(C(=O)O)OC(C)(C)O[C@H]3[C@@H]2O1 | inactive | –
25 | O=C1c2ccccc2CCc2ccccc21 | – | 2.87% [at 42.5 µM]
26 | C=CC[N+](C)(C)CC=C | inactive | –
27 | Nc1ccc(Cl)c(N)c1 | inactive | –
28 | CCCCCCCCCCCCCCCCO | inactive | –
29 | CCCCOC(=O)c1ccc(N)cc1 | inactive | –
30 | COc1ccc([N+](=O)[O-])cc1N | inactive | –
31 | CC(CCl)OP(=O)(OC(C)CCl)OC(C)CCl (configuration not stated) | inactive | –
32 | CCCCCCCCCCO | inactive | –
33 | N#Cc1ccccc1 | – | 4.04%
34 | COc1ccc(CCC(C)=O)cc1 | – | -0.115% [at 42.5 µM]
35 | NCCNCCN | inactive | –

target: Estrogen receptor beta (Homo sapiens) (UniProt Q92731); experiment: qHTS assay to identify small molecule antagonists of the estrogen receptor beta (ER-beta) signaling pathway (AID 1259378; active means well fitted inhibition curve with a large enough effect in the signal ratio in the repeat runs, not every such curve was filed as active; the % refers to the signal ratio); details: ER-beta-UAS-bla HEK293T, beta-lactamase FRET ratio, 16 h; series mostly up to 92.4 µM; activity, negative = inhibition: at the top concentration
Procedure, shortened: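 ER-beta-UAS-bla HEK293T (GripTite) cells in 2% charcoal-stripped FBS medium were preincubated 6 hr at 37C, dosed with compound, then stimulated with 1 nM E2 (final) for 16 hr; beta-lactamase reporter read by B/G FRET fluorescence after 2 hr substrate loading.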

Row | Compound | Potency | activity, negative = inhibition
36 | CNC(=S)N(C)C | inactive | –
37 | CCCCCCCCCCCCCCCC(=O)OC(C)C | inactive | –
38 | CCc1ccccc1CC | inactive | –
39 | C=C(C)[C@H]1CC=C(C)C(=O)C1 | inactive | –
40 | c1ccc(Oc2ccccc2)cc1 | inactive | –
41 | Cc1ccc(S(=O)(=O)N=C=O)cc1 | inactive | –
42 | Brc1ccc(Br)c(Br)c1 | inactive | –
43 | c1ccc2c(c1)Cc1ccccc1-2 | – | 13.3%
44 | Clc1ccccn1 | inactive | –
45 | CC(=O)OCc1ccco1 | – | 9.4%
46 | CCO[Si](CCC#N)(OCC)OCC | – | 16.4%
47 | COCCOC(=O)c1ccccc1C(=O)OCCOC | inactive | –
48 | CN(C)c1ccc(Cc2ccc(N(C)C)cc2)cc1 | – | 2.06%
49 | N[C@H](Cc1c[nH]c2ccccc12)C(=O)O | inactive | –
50 | CCCCCCCCCCCC(=O)OC | inactive | –
51 | C=Cc1ccc(C)cc1 | inactive | –
52 | CC(=O)OC1CC(C)OC(C)O1 (configuration not stated) | inactive | –

Row | Compound | Potency | activity, negative = inhibition
53 | CCCCCCCO | inactive | –
54 | CCCCC(C=O)CC (configuration not stated) | inactive | –
55 | CN(C)c1ccc(O)c2c1C[C@H]1C[C@H]3[C@H](N(C)C)C(=O)C(C(N)=O)=C(O)[C@@]3(O)C(=O)C1=C2O | – | -15.3%
56 | CC(C)(C#N)c1cc(Cn2cncn2)cc(C(C)(C)C#N)c1 | inactive | –
57 | CN1C(=O)CC[C@H]1c1cccnc1 | inactive | –
58 | CC1(C)OC[C@@H]2O[C@@]3(C(=O)O)OC(C)(C)O[C@H]3[C@@H]2O1 | inactive | –
59 | O=C1c2ccccc2CCc2ccccc21 | inactive | –
60 | C=CC[N+](C)(C)CC=C | inactive | –
61 | Nc1ccc(Cl)c(N)c1 | – | -25.6%
62 | CCCCCCCCCCCCCCCCO | inactive | –
63 | OCc1cccc(Oc2ccccc2)c1 | – | -10.7%
64 | COc1ccc([N+](=O)[O-])cc1N | inactive | –
65 | CC(CCl)OP(=O)(OC(C)CCl)OC(C)CCl (configuration not stated) | inactive | –
66 | N#Cc1ccccc1 | inactive | –
67 | CC(=O)c1ccc(O)cc1 | – | 11.5%
68 | COc1ccc(CCC(C)=O)cc1 | – | 0.74% [at 42.5 µM]
69 | NCCNCCN | inactive | –

test system: not listed separately; experiment: qHTS assay to identify small molecule agonists of the androgen receptor (AR) signaling pathway in the presence of an antagonist - cell viability counter screen (AID 1259379); details: MDA-kb2 viability, CellTiter-Fluor, 16 h; series mostly up to 92.4 µM; activity change, negative = cytotoxicity: at the top concentration;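 further: MDA-kb2 human breast cancer cells carrying an MMTV luciferase reporter; nearly all actives have a fitted effect of over 25% in size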
Procedure, shortened: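 Cytotoxicity counter-screen run in the same wells as the nilutamide-challenged (3.0 µM final) AR agonist assay in MDA-kb2 cells. Compounds tested at 15 concentrations for 16 h, 37 °C without CO2; CellTiter-Fluor fluorescence read.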

Row | Compound | Potency | activity change, negative = cytotoxicity
70 | CNC(=S)N(C)C | inactive | –
71 | CCCCCCCCCCCCCCCC(=O)OC(C)C | inactive | –
72 | CCc1ccccc1CC | inactive | –
73 | C=C(C)[C@H]1CC=C(C)C(=O)C1 | inactive | –
74 | C[C@]12CC[C@@H]3c4ccc(O)cc4CC[C@H]3[C@@H]1C[C@@H](O)[C@@H]2O | inactive | –
75 | c1ccc(Oc2ccccc2)cc1 | inactive | –
76 | Cc1ccc(S(=O)(=O)N=C=O)cc1 | inactive | –
77 | Brc1ccc(Br)c(Br)c1 | inactive | –
78 | c1ccc2c(c1)Cc1ccccc1-2 | inactive | –
79 | Clc1ccccn1 | inactive | –
80 | CC(=O)OCc1ccco1 | inactive | –
81 | CCO[Si](CCC#N)(OCC)OCC | inactive | –
82 | COCCOC(=O)c1ccccc1C(=O)OCCOC | inactive | –
83 | CN(C)c1ccc(Cc2ccc(N(C)C)cc2)cc1 | inactive | –
84 | N[C@H](Cc1c[nH]c2ccccc12)C(=O)O | inactive | –
85 | CCCCCCCCCCCC(=O)OC | inactive | –
86 | C=Cc1ccc(C)cc1 | inactive | –
87 | CC(=O)OC1CC(C)OC(C)O1 (configuration not stated) | inactive | –
88 | CCCCCCCO | inactive | –

Row | Compound | Potency | activity change, negative = cytotoxicity
89 | CCCCC(C=O)CC (configuration not stated) | inactive | –
90 | C=CCCCCCCCCC(=O)O | inactive | –
91 | CN(C)c1ccc(O)c2c1C[C@H]1C[C@H]3[C@H](N(C)C)C(=O)C(C(N)=O)=C(O)[C@@]3(O)C(=O)C1=C2O | – | -10% [at 42.5 µM]
92 | CC(C)(C#N)c1cc(Cn2cncn2)cc(C(C)(C)C#N)c1 | inactive | –
93 | CN1C(=O)CC[C@H]1c1cccnc1 | inactive | –
94 | CC1(C)OC[C@@H]2O[C@@]3(C(=O)O)OC(C)(C)O[C@H]3[C@@H]2O1 | inactive | –
95 | O=C1c2ccccc2CCc2ccccc21 | inactive | –
96 | C=CC[N+](C)(C)CC=C | inactive | –
97 | Nc1ccc(Cl)c(N)c1 | inactive | –
98 | CCCCCCCCCCCCCCCCO | inactive | –
99 | OCc1cccc(Oc2ccccc2)c1 | inactive | –
100 | CCCCOC(=O)c1ccc(N)cc1 | inactive | –
101 | COc1ccc([N+](=O)[O-])cc1N | – | -11.3%
102 | CC(CCl)OP(=O)(OC(C)CCl)OC(C)CCl (configuration not stated) | inactive | –
103 | CCCCCCCCCCO | inactive | –
104 | N#Cc1ccccc1 | inactive | –
105 | CC(=O)c1ccc(O)cc1 | inactive | –
106 | COc1ccc(CCC(C)=O)cc1 | inactive | –
107 | NCCNCCN | inactive | –
